Screens as filed in PubChem.
HCT116 bCat-KO: primary screen for growth suppressors in beta-catenin knockout HCT116 cells (colon tumor, human). HCT116 beta-catenin knockout viability, CellTiter-Glo, 60 h; stronger effect = lower value. viability, % at 10 µM. actives 1.5% (n = 140,000). AID 818, 2007;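 active = viability at or under a set limit, the compound median less 4 SD, cut at about 6% in these data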
Insulin prom up: insulin promoter activators in MIN6 cells, imaging, high-content screening, mouse beta cells; MIN6 insulin promoter-GFP reporter; stronger effect = higher value; z-score at 5 µM; actives 0.3% (n = 190,000);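 active = z-score above 3 at 5 µM with at least 500 cells counted in the well; inconclusive = wells under 500 cells, flagged as cytotoxic or low count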
INS promoter inh: inhibitors of insulin promoter-driven GFP, primary screen, imaging, TRM-6 cells (human fetal islet line), eGFP reporter, cell count. reporter expression induced with tamoxifen. inhibition, % at 2 µM. actives 0.9% (n = 130,000);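 active = inhibition above the mean plus 3 SD, with well images judged a real hit on visual review, cut at about 60% in these data, passing the limit was not always enough; inconclusive = inhibition over the cutoff but images rejected on review; inactive = inhibition not above the cutoff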
L major viab: Leishmania major promastigote growth inhibition, primary screen | Leishmania major promastigotes, resazurin fluorescence viability | inhibition, % at 10 µM | actives 9% (n = 200,000); in the data active = inhibition above about 50%;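 note: promastigotes grown with compound for 44 hours at 28 °C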
PTEN del growth: growth suppression of PTEN-null HCT116, primary screen, cell-based, CellTiter-Glo; HCT116 PTEN-null viability, 60 h; stronger effect = lower value; viability, % at 10 µM; actives 1.2% (n = 140,000); AID 827, 2007;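 active = viability at or below a set limit, 4 SD under the median of all tested compounds, cut at about 3.7% in these data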;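 note: PTEN knockout HCT116 line with beta catenin targeted HCT116 as companion control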
Autophagy HCS: autophagy modulators in MEF cells, primary screen, imaging, high-content, MEF GFP-LC3 | calls only at 10 µM (by protocol) | MEF GFP-LC3 puncta imaging; test concentration mostly 10 µM | actives 0.98% (n = 190,000);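 active = percentage of spot-positive cells more than 3 SD above its plate mean, without a fluorescence outlier flag or 80% toxicity; inconclusive = no clear call, values can overlap the other calls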
Of the large screens only hits and unclear results are named; the others gave an inactive call. Most compounds without a hit are left out; they make up all but 9.6% or so of the library.

CC(C(=O)Nc1ccc2c(c1)OCO2)N1CCN(C)CC1 (centres undefined)	none (no result: HCT116 bCat-KO, INS promoter inh, L major viab, PTEN del growth, Autophagy HCS)
CN(Cc1cn(C)nc1-c1cccc(Cl)c1)Cc1nccn1C	none (no result: HCT116 bCat-KO, INS promoter inh, L major viab, PTEN del growth, Autophagy HCS)
O=C(CSc1ncnc2c1sc1ccccc12)Nc1ccc(Br)cc1	L major viab 60 (no result: Insulin prom up)
O=C(Nc1ccc2c(c1)OCCO2)c1cncc(Br)c1	none
CN(C)c1ccc(C(C(=O)NC(C)(C)C)N(C(=O)c2csnn2)C2CC2)cc1 (centres undefined)	L major viab 53
Cn1c(=O)c2c(O)cc(=O)[nH]c2n(-c2ccccc2)c1=O	none
O=C(CN1CCN(c2ccccc2)CC1)Nc1cccc(C(F)(F)F)c1	none (no result: Insulin prom up, INS promoter inh)
Cc1cccc(CC2S/C(=N/c3ccccn3)NC2=O)c1 (centres undefined)	Autophagy HCS active
O=C(CCC(=O)N1CCN(S(=O)(=O)c2ccc3ccccc3c2)CC1)Nc1cc(Cl)cc(Cl)c1	L major viab 63 (no result: HCT116 bCat-KO, INS promoter inh, PTEN del growth)
Cc1nc(SCC(=O)c2cc3ccccc3oc2=O)c(C#N)c(-c2ccccc2)c1C(=O)Nc1ccccc1	HCT116 bCat-KO 1.4, PTEN del growth 1.7
Cc1cccc(OCCC(=O)NCC(=O)Nc2cccc(C)c2C)c1	L major viab 61
Cc1cc(N2CCN(Cc3nc(-c4ccc(Cl)cc4)oc3C)CC2)cc(C)n1	none (no result: HCT116 bCat-KO, INS promoter inh, L major viab, PTEN del growth, Autophagy HCS)
Cc1cc(C)cc(OC(C)c2ccnc3nc(/N=C/N(C)C)nn23)c1 (centres undefined)	none (no result: INS promoter inh)
CC(C)Cn1c(=O)oc2ccccc21	none (no result: HCT116 bCat-KO, INS promoter inh, PTEN del growth)
Cc1oc2c(c1C(=O)N1CCC(C)CC1)C(=O)c1ccccc1C2=O	HCT116 bCat-KO 1.6, L major viab 99.5, PTEN del growth 1.5
N#Cc1ccc(C(=O)N/N=C/c2cn(CC(=O)O)c3ccccc23)c(F)c1	L major viab 57.8
COc1cc(-c2cc(C(=O)NN3CCN(C)CC3)c3ccccc3n2)cc(OC)c1OC	L major viab 90.9
C[N+](C)(CC#Cc1ccccc1)CC(=O)c1ccccc1	none (no result: Insulin prom up)
O=C(NCCN1CCOCC1)c1ccc2c(c1)N(Cc1cccc(F)c1)C(=O)c1ccccc1S2	L major viab 100.0 (no result: HCT116 bCat-KO, PTEN del growth)
Cc1cc2sc3ccccc3c(=O)c2c(C)c1O	none (no result: HCT116 bCat-KO, INS promoter inh, PTEN del growth)
CCn1cc(C(=O)NCc2ccccc2Cl)cn1	none
COc1ccc(OC)c(N(CC(=O)Nc2ccc3c(c2)OCO3)S(=O)(=O)c2ccccc2)c1	L major viab 99.7
OCCN1CCN(Cc2cc(Cl)c3cccnc3c2O)CC1	L major viab 100
CC(c1nc2ccccc2o1)N1C(=O)c2ccccc2C1=O (centres undefined)	none (no result: Insulin prom up)
O=C(CN1CCCc2ccccc21)NC(=O)NCc1ccco1	none (no result: INS promoter inh)
O=C(CCl)N1N=C(c2cccs2)CC1c1ccco1 (centres undefined)	L major viab 96 (no result: HCT116 bCat-KO, INS promoter inh, PTEN del growth)
CN1CCN(c2cnn(-c3ccccc3)c(=O)c2Br)CC1	none (no result: HCT116 bCat-KO, INS promoter inh, PTEN del growth)
CCn1c(O)c(N=NC(=O)c2ccc(CSc3nncn3C)cc2)c2ccccc21	none
CCOCCCNC(=O)c1cc2sc(Cl)cc2n1CC	Autophagy HCS active (no result: INS promoter inh)
C/C(=N\NC(=O)c1cccc(C)c1)c1cccc(NC(=O)c2ccco2)c1	L major viab 83 (no result: INS promoter inh)
CCCCNC(=S)Nc1cccc2cnccc12	none (no result: INS promoter inh)
CC(C)n1c(NCc2cc(Cl)ccc2O)nc2ccccc21	Insulin prom up inconclusive, L major viab 66 (no result: INS promoter inh)
Cc1ccc(/C=N/N2CCN(C3c4ccccc4-c4ccccc43)CC2)o1	none (no result: HCT116 bCat-KO, INS promoter inh, L major viab, PTEN del growth, Autophagy HCS)
CS(=O)(=O)N(CC(=O)Nc1cccc([N+](=O)[O-])c1)c1ccccc1F	none (no result: HCT116 bCat-KO, Insulin prom up, PTEN del growth)
O=C(CNC(=O)c1cccc(F)c1)N/N=C/c1ccc([N+](=O)[O-])s1	L major viab 100.4 (no result: HCT116 bCat-KO, Insulin prom up, PTEN del growth)
Nc1nc2ccccc2n1/N=C/c1ccc([N+](=O)[O-])s1	HCT116 bCat-KO 3.5, L major viab 100, PTEN del growth 2.6
COC(=O)c1ccccc1NC(=S)N(Cc1ccc2c(c1)OCO2)Cc1cc2cc(C)ccc2[nH]c1=O	L major viab 99.4
Oc1ccc(Nc2nc(NCC3CCCO3)c3ccccc3n2)cc1 (centres undefined)	Insulin prom up inconclusive, L major viab 100
Cc1ccc(C)c(CN2C(=O)COc3ccc(C(=O)c4ccccc4C(=O)O)cc32)c1	L major viab 100.2 (no result: HCT116 bCat-KO, PTEN del growth)
Fc1ccc(CNc2ncnc3c2cnn3-c2ccccc2)cc1	Autophagy HCS active
CCC(C)(C)NC(=O)/C=C/c1cnc2ccccc2n1	L major viab 52
Cn1c(SCC(=O)N/N=C/c2ccc([N+](=O)[O-])s2)nnc1-c1ccccc1	HCT116 bCat-KO 1.9, L major viab 100.5, PTEN del growth 1.6
CCc1nc2cc([N+](=O)[O-])c([N+](=O)[O-])cc2[nH]1	INS promoter inh 75
CC(C)(C)NC(=O)COc1ccc(CNCCc2ccccc2)cc1	L major viab 86.7 (no result: HCT116 bCat-KO, INS promoter inh, PTEN del growth)
Cc1c(NC2(c3nnnn3-c3ccc(Br)cc3)CCCCC2)c(=O)n(-c2ccccc2)n1C	none
O=C(Cn1ncc2c(=O)oc3ccccc3c21)N1CCN(C(=O)c2ccco2)CC1	none (no result: INS promoter inh)
CCCCCCCn1c2c(c(=N)c3ccccc31)CCC2	Insulin prom up inconclusive, L major viab 100.4 (no result: HCT116 bCat-KO, INS promoter inh, PTEN del growth)
CCN1CCN(CCNC(=O)c2ccc3c(c2)N(Cc2ccc(F)cc2)C(=O)/C(=C/c2ccccc2)S3)CC1	L major viab 100.6 (no result: HCT116 bCat-KO, PTEN del growth)
CNC(=O)COC(=O)CNC(=O)c1cc(Cl)cc([N+](=O)[O-])c1	none (no result: HCT116 bCat-KO, PTEN del growth)
CCNc1nc(NC(C)C)nc(OCC)n1	INS promoter inh 72
Cc1[nH]c2c(C)cccc2c1CC(=O)O	none (no result: HCT116 bCat-KO, PTEN del growth)
CCOC(=O)c1c(C)[nH]c(C(=O)CSc2nccc(C)n2)c1C	L major viab 75.3
CC1(C)CC(=O)C2=C(C1)OC1=C(C(=O)CC(C)(C)C1)C2c1ccc(O)c([N+](=O)[O-])c1	none (no result: HCT116 bCat-KO, PTEN del growth)
CC1(C)CC(=O)C2=C(C1)OC1=C(C(=O)CC(C)(C)C1)C2c1ccc(O)cc1O	HCT116 bCat-KO 2.1, L major viab 76, PTEN del growth 1.8
Cn1c(-c2ccccc2)c(CCO)c2ccccc21	none (no result: Insulin prom up)
CCOC(=O)Cn1c(CN2CCN(C(c3ccccc3)c3ccccc3)CC2)nc2c1c(=O)n(C)c(=O)n2C	L major viab 53 (no result: INS promoter inh)
